Assay outcomes from PubChem BioAssay.
IL1B NFkB pot: enhances IL-1B driven NFkB nuclear translocation; AID 819; activation, % at 2 µM; HUVEC IL-1B NFkB p65 nuclear translocation imaging; actives 0.3% (n = 94,000);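 active = activation above 40%, about the mean plus 3 SD, also judged a hit on visual image review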;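 also: percent activation is computed from the nuclear over cytoplasmic p65 intensity ratio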
IL1B NFkB inh: blocks IL-1B driven NFkB nuclear translocation in HUVEC cells. inhibition, % at 2 µM. HUVEC IL-1B NFkB p65 nuclear translocation imaging. actives 0.43% (n = 94,000). AID 796;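 active = inhibition above about 30% together with a positive call from visual inspection of the well image, limit read from the data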;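 also: nuclear over cytoplasmic p65 intensity ratio measured by imaging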
MRP-1 activ: MRP-1 activation | actives 0.61% (n = 140,000) | viability increase, % at 10 µM | H69AR cells + doxorubicin, viability rescue, CellTiter-Glo | AID 799;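 active = viability gain under doxorubicin at or above a set limit, the compound median plus 3 SD, cut at about 4.7% in these data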;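 also: MRP-1 overexpressing cells given doxorubicin 25 µM after compound pretreatment; 18-22 h compound pretreatment then 72 h with doxorubicin before readout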
HUVEC tox IL1B: toxic to HUVEC cells under IL-1B stimulation; HUVEC cell count loss, Hoechst imaging, IL-1B stimulated; cell count reduction, % at 2 µM; actives 0.41% (n = 94,000);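 active = cell count reduction more than 3 SD above the screen-wide mean, cut at about 70% in these data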
MRP reversal: compounds reversing MRP-mediated drug resistance. differential viability (reversal), % at 10 µM. H69AR cells + 2 uM doxorubicin, CellTiter-Glo, 72 h. actives 0.04% (n = 85,000);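 active = viability drop by adding the cancer drug above about 55%, with treated viability meeting a 40% cutoff, limit read from the data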;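 also: larger differential means the compound sensitizes cells more to doxorubicin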
SDO1 yeast rescue: compounds rescuing growth of sdo1-depleted yeast, bone marrow failure model. actives 0.21% (n = 140,000). AID 817. z-score at 10 µM. S. cerevisiae sdo1-depleted JHY4D growth rescue, OD600 30 h; hits give high values; pdr5 snq2 efflux-pump mutant strain;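 active = z-score above 3 at both the 24 hr and the 30 hr optical density reads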
SDO1 rescue DR: confirmation of growth rescue in SDO1-depleted yeast, bone marrow failure | OD recovery (concentration not given with the values) | S. cerevisiae JHY4D (SDO1-depleted) growth rescue, OD600, 30 h; hits give high values; efflux-deficient strain, SNQ2 and PDR5 mutated | shares compounds with SDO1 yeast rescue | actives 44% (n = 440) | AID 949;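 active = yeast growth recovered at 30 hours, either rising with dose fitted slope above 0.001 or with average optical density gain above 0.07, some results past the limit were not filed as active; inactive = growth falling with dose or no effect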
Hits are given with their value. Compounds with a hit are over-represented: about 1.4% of the library has one in this group of screens.

What do the screens show for `CC(C)N1C(=O)NC(=O)C2(Cc3cc([N+](=O)[O-])ccc3N(C)C2c2ccccc2)C1=O` (stereo not given)?
MRP-1 activ: inactive; SDO1 yeast rescue: inactive

How did CSC1=NP(=S)(SC)N2CCCC2=C1C#N (stereo not given) do in these assays?
IL1B NFkB pot: inactive; IL1B NFkB inh: inactive; MRP-1 activ: 29; HUVEC tox IL1B: inactive; MRP reversal: inactive; SDO1 yeast rescue: inactive

Results for O=C(CCCOc1ccc(Cl)cc1Cl)N1CCC2(CC1)OCCO2 ?
IL1B NFkB pot: inactive; IL1B NFkB inh: 97; MRP-1 activ: inactive; HUVEC tox IL1B: 85; MRP reversal: inactive; SDO1 yeast rescue: inactive

How did C=CCN1C(=O)NC(=O)/C(=C/c2cccn2C)C1=O do in these assays?
IL1B NFkB pot: inactive; IL1B NFkB inh: 41; MRP-1 activ: inactive; HUVEC tox IL1B: inactive; SDO1 yeast rescue: inactive

Results for c1ccc2cc3cc4ccccc4cc3cc2c1 ?
MRP reversal: inactive

How did O=C(Nc1cccc(Cl)c1)c1c(O)c2c(n(Cc3ccccc3)c1=O)CCCC2 do in these assays?
MRP-1 activ: 5.6; SDO1 yeast rescue: inactive

What do the screens show for `CCCCN1C(=O)/C(=C\c2ccco2)C(=O)N(CCc2ccccc2)C1=O`?
IL1B NFkB pot: inactive; IL1B NFkB inh: inactive; MRP-1 activ: inactive; HUVEC tox IL1B: inactive; SDO1 yeast rescue: 10; SDO1 rescue DR: inactive

What do the screens show for `Cn1c(=O)cc(SCC(=O)N2CCC3(CC2)OCCO3)c2ccccc21`?
IL1B NFkB pot: inactive; IL1B NFkB inh: inactive; MRP-1 activ: inactive; HUVEC tox IL1B: inactive; MRP reversal: inactive; SDO1 yeast rescue: 3.4; SDO1 rescue DR: 0.071

How did CCC(C)n1c(O)c(/C=N/Nc2ccccc2)c(=O)[nH]c1=S (stereo not given) do in these assays?
MRP-1 activ: inactive; SDO1 yeast rescue: inactive

How did CC(=O)C1C2c3ccccc3O[C@@]1(C)N=c1s/c(=C/c3ccoc3)c(=O)n12 (stereo not given in full) do in these assays?
MRP-1 activ: inactive; SDO1 yeast rescue: inactive

Results for O=C1/C(=C/c2ccc([N+](=O)[O-])cc2)N2CCC1CC2 ?
MRP-1 activ: inactive; SDO1 yeast rescue: inactive

What do the screens show for `Cn1c(O)c(C(c2ccccn2)c2c(O)n(C)c(=S)[nH]c2=O)c(=O)[nH]c1=S`?
IL1B NFkB pot: inactive; IL1B NFkB inh: inactive; MRP-1 activ: inactive; HUVEC tox IL1B: 91; SDO1 yeast rescue: inactive

Results for Fc1ccc(Cn2nnnc2C(c2ccc(F)cc2)N2CC=C(c3ccc(F)cc3)CC2)cc1 (stereo not given) ?
MRP-1 activ: inactive; SDO1 yeast rescue: inactive

Results for Cc1cc(C)nc(/N=C(\N)c2c(O)[nH]c(=O)[nH]c2=O)n1 ?
IL1B NFkB pot: inactive; IL1B NFkB inh: inactive; MRP-1 activ: inactive; HUVEC tox IL1B: inactive; SDO1 yeast rescue: inactive

What do the screens show for `CCc1cc2c(s1)NC(=O)CN=C2c1cccs1`?
MRP-1 activ: inactive; MRP reversal: inactive; SDO1 yeast rescue: inactive

Results for CCCCn1c(O)c(C=Nc2c(C)n(C)n(-c3ccccc3)c2=O)c(=O)[nH]c1=O ?
IL1B NFkB pot: 48; IL1B NFkB inh: inactive; MRP-1 activ: inactive; HUVEC tox IL1B: inactive; MRP reversal: inactive; SDO1 yeast rescue: inactive

What do the screens show for `Cc1cccc(N/N=C(\C(N)=O)C2=NC(C)(C)Cc3ccccc32)c1`?
MRP-1 activ: inactive; SDO1 yeast rescue: inactive

How did Cc1ccc(CN2C(=O)NC(=O)C3(Cc4c(nc5ccccn5c4=O)N4CCCCCC43)C2=O)cc1 (stereo not given) do in these assays?
IL1B NFkB pot: inactive; IL1B NFkB inh: inactive; MRP-1 activ: 8.8; HUVEC tox IL1B: inactive; MRP reversal: inactive; SDO1 yeast rescue: inactive

Results for Cn1c(=O)cc(OCC(=O)N2CCC3(CC2)OCCO3)c2ccccc21 ?
MRP-1 activ: inactive; MRP reversal: inactive; SDO1 yeast rescue: inactive

How did COc1ccc(C)cc1NC(=O)c1c(C)nn(Cc2ccccc2)c1Cl do in these assays?
MRP-1 activ: 4.8; SDO1 yeast rescue: inactive

Results for Cc1c(C(c2ccc(O)cc2)c2c(O)c3ccccc3oc2=O)c(=O)n(-c2ccccc2)n1C (stereo not given) ?
MRP-1 activ: inactive; SDO1 yeast rescue: 3.4; SDO1 rescue DR: inactive

Results for CCOc1ccc(NC(=O)c2c(C)nn(Cc3ccccc3)c2Cl)cc1 ?
MRP-1 activ: inactive; SDO1 yeast rescue: inactive

How did CN1C(=O)C(C2(C#N)CCCCC2)C(=O)N(C)C1=O do in these assays?
IL1B NFkB pot: 49; IL1B NFkB inh: inactive; MRP-1 activ: inactive; HUVEC tox IL1B: inactive; MRP reversal: inactive; SDO1 yeast rescue: inactive

How did Cc1c(N=Cc2c(O)n(Cc3ccccc3)c(=O)[nH]c2=O)c(=O)n(-c2ccccc2)n1C do in these assays?
MRP-1 activ: inactive; SDO1 yeast rescue: inactive
